# PLK1 PBD block: PLK1 (human) polo-box domain binding inhibition. P53350. Potency, µM, inactives show max response, negative = inhibition, usual class: inhibitors. hit rate 2.8% among 360,000. Plk1 PBD binding of FITC phosphopeptide, fluorescence polarization. AID 720504; further: series mostly up to about 57 µM; on the % scale 0 is the no-effect control and ±100 the full control effect; nearly all actives have a fitted effect of over 65% in size
# Sfp inh: blocks B. subtilis Sfp PPTase activity; Q9F4F7; Biochemical Sfp PPTase activity, qHTS; Potency, µM, for the others: largest response in the series, negative = inhibition, most hits filed as inhibitors; hit rate 3.5% among 310,000; AID 1490;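 further: the enzyme is Sfp with the accession as filed and its product quenches rhodamine fluorescence; 0% = enzyme reaction without inhibitor and -100% = no enzyme wells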
#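 Fluorescence-quenching assay with 15 nM Sfp, 5 uM rhodamine-CoA and 12.5 uM BHQ-2-labelled ybbR peptide in pH 7.6 Hepes/MgCl2 buffer. Enzyme was pre-incubated with compound for 15 min at room temperature. Rate was taken from the 30-min fluorescence change (525/598 nm).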
# BAZ2B inh: blocks human BAZ2B; AlphaScreen BAZ2B-H3K14Ac peptide displacement; Potency, µM (top dose mostly 114 µM), inactives show at the top dose activity change, negative = inhibition, hits mostly inhibitors; hit rate 4.4% among 360,000; AID 504333; further: on the % scale 0 is the no-effect control and ±100 the full control effect; nearly all actives have a fitted effect of over 60% in size
#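 AlphaScreen displacement of biotin-H3(5-23)K14Ac peptide (50 nM final) from BAZ2B (50 nM final) in PBS pH 7.4, 0.01% Tween-20; complex preformed 30 min RT, then compounds (top 110 uM) 30 min RT, beads 20 min dark.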
# G9a inh: G9a (human) methyltransferase inhibition. G9a H3K9 monomethylation, AlphaScreen, 2 h. hit rate 8.8% among 350,000. Potency, µM (series often up to 102 µM), without a hit: at the top dose activity, negative = inhibition, hits mostly inhibitors. AID 504332. Q96KQ7; further: on the % scale 0 is the no-effect control and ±100 the full control effect; nearly all actives have a fitted effect of over 75% in size
#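 Readings reflect AlphaScreen signal from monomethyl-H3K9 antibody detection. HMT at 20 nM; substrate b-H3K9 500 nM; cofactor SAM 20 uM; 2 h RT reaction; compounds tested as titrations in qHTS with 15 min preincubation.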
# JMJD2A Tudor: JMJD2A Tudor domain (human) inhibition. O75164. AlphaScreen JMJD2A-Tudor / H3K4me3 peptide binding. Potency, µM (top dose mostly 114 µM), inactives show at the top dose activity change, negative = inhibition, hits mostly inhibitors. hit rate 4.4% among 390,000. AID 504339; further: on the % scale 0 is the no-effect control and ±100 the full control effect; nearly all actives have a fitted effect of over 50% in size
# HP1b binding inh: blocks HP1-beta chromodomain binding to methylated histone tails; AlphaScreen HP1-beta / biotin-H3K9me3 peptide binding; Potency, µM (doses to about 114 µM), without a hit: at the top dose activity change, negative = inhibition, actives largely listed as inhibitors; hit rate 0.56% among 390,000; AID 540317; further: nearly all actives have a fitted effect of over 70% in size
#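 HP1-beta protein (50 nM final) preincubated 30 min at room temperature with biotinylated H3(1-18)K9me3 peptide (50 nM) in PBS pH 7.4, 0.01% Tween-20, then compound added for 30 min. AlphaScreen streptavidin donor/nickel chelate acceptor beads (10 ug/mL final), 30 min dark, luminescence read.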
# Numbers without * were called inactive; ? = inconclusive; . = no result given; [ ] = dose if it differs, or a comment. An excerpt weighted towards active compounds, which were near 12% of everything screened. The call rests on the fitted dose curve; in most records, active means well fitted curve in the direction sought with a large enough effect; inconclusive means small, poorly fitted or top-dose-only effect, or another doubt; inactive means no such curve, though single readings can be large; an effect the other way counts as inactive or inconclusive. Potency means the concentration at half of the fitted maximal effect.
SMILES,PLK1 PBD block,Sfp inh,BAZ2B inh,G9a inh,JMJD2A Tudor,HP1b binding inh
CSCCC(NC(=O)c1ccccc1Cl)C(=O)Nc1ccncc1 (stereo unspecified),-0.8%,.,8.8%,39.8µM*,-13.8%,20.9%
CC(C)=CCC/C(C)=C/CO/N=C1/C[C@@H](O)[C@@H](O)[C@@H]2[C@@H]3C(=O)N(Cc4ccc5c(c4)OCO5)C(=O)[C@H]3CC[C@@H]12,.,-2.3%,.,.,.,.
CCOc1ccc(/C=C2\NC(=S)NC2=O)cc1,-12.9%,13.9%,-11.1%,44.7µM*,-19.1%[11.4 µM],29.6%
O=C(CSc1nc(-c2ccccc2)c(-c2ccccc2)[nH]1)NCC1CCCO1 (stereo unspecified),-8.7%,2.2%,?,28.2µM*,-10.1%,12.2%
Cc1ccccc1NC(=O)c1nc2nccc(C)n2n1,.,-0.7%,-2.1%,5.0%,.,.
NC(=O)CSc1n[nH]c(-c2ccco2)n1,-6.9%,7.6%,-17.7%,-3.0%,-1.4%,36.0%
CCc1cc2c(=O)c(-c3nc4ccccc4[nH]3)coc2c(CN2CCCCC2)c1O,-6.8%,5.9%,79.4µM*,?,-21.6%,61.9%
Cc1ccc2nc(-c3ccc(NC(=O)COC(=O)c4ccc(Br)o4)cc3)sc2c1,-1.3%,23.7%,-2.4%,-0.5%[59 µM],-9.6%,29.7%
O=C(CC1N=C2c3ccccc3N=C(SCc3ccccc3F)N2C1=O)NCc1cccs1 (stereo unspecified),.,.,-14.1%,3.1%[59 µM],-23.7%,2.1%
O=C(CSc1ncn[nH]1)N1N=C2/C(=C/c3ccco3)CCCC2C1c1ccco1 (stereo unspecified),-7.1%,-20.0%,?,50.1µM*,56.2µM*,-25.0%
Cc1cccc(N2CCN(C(=O)Cn3nc(C)c4sc5ccccc5c4c3=O)CC2)c1C,.,.,-13.8%,?,-25.5%,47.2%
O=C(CNC(=O)c1ccco1)NCC(=O)OCc1cccc(Cl)c1,-9.4%,22.5%,1.9%,5.5%[59 µM],-9.5%,29.3%
S=c1[nH]c(-c2ccccc2)cn1/N=C/c1cccc2ccccc12,-8.5%,-11.2%,?,-42.6%,?,-21.1%
C=CC[C@@H]1C=C[C@@H](O/N=C\c2ccc(C(=O)N3[C@H](c4ccc(C)cc4)[C@@H](C)CC[C@H]3C(=O)OC)cc2)[C@@H](CO)O1,.,-6.3%,.,.,.,.
O=C(Nc1ccc(F)cc1)c1ccccc1F,-3.4%,2.0%,-30.9%,-0.5%[59 µM],6.0%,19.8%
CC(=O)Nc1ccccc1OC(C)C(=O)NC(C)c1ccc(F)cc1 (stereo unspecified),-21.5%,9.7%,-7.1%,5.8%[59 µM],1.4%,12.9%
CCn1c(-c2ccc3[nH]c(C)c(C)c3c2)n[nH]c1=S,-7.7%,-27.0%,?,2.82µM*,22.4µM*,-26.4%
Cc1cc(C)c(S(=O)(=O)Nc2nnc(C)s2)c(C)c1,3.36µM*,2.7%,-28.4%,-11.3%[59 µM],?,21.9%
O=[N+]([O-])c1ccccc1Nc1c2ccccc2nc2ccccc12,-1.5%,21.8%,-25.0%,8.8%,-22.8%,13.3%
CC1(C)Cc2c(c(-c3ccccc3)nc3sc4c(=O)[nH]c(=S)[nH]c4c23)CO1,?,1.4%,-7.4%,.,?,27.3%
c1ccc(-c2ccc3c(c2)c2c4n3CCN=C4CCC2)cc1,29.9µM*,?,?,20µM*,56.2µM*,-22.7%
O=S(=O)(O)c1cc2oc(-c3ccccc3)nc2c2ccccc12,-16.6%,.,6.5%,12.9%[12.7 µM],-19.3%,35.6%
O=C(Nc1ccccc1)c1ccc(-c2ccccc2C(F)(F)F)o1,-4.1%,-19.6%,6.9%,44.7µM*,12.7%,81.7%
CCOc1ccc(-n2c(=O)c3c4c(sc3n(CC(=O)Nc3cccc(C(F)(F)F)c3)c2=O)CCCCC4)cc1,.,.,-2.4%,2.9%[59 µM],-7.2%,28.9%
Oc1ccc(C2C(c3ccccc3)=NN=C(c3ccccc3F)N2O)c(O)c1 (stereo unspecified),-13.4%,-7.1%,?,50.1µM*,-31.1%,-16.4%
SMILES,PLK1 PBD block,Sfp inh,BAZ2B inh,G9a inh,JMJD2A Tudor,HP1b binding inh
CCS(=O)(=O)c1ncc(Cl)c(C(=O)NCc2ccccc2)n1,.,.,-8.4%,?,-13.9%,45.6%
CCCCN(C(=O)c1cc(-c2ccncc2)nc2ccccc12)c1c(N)n(CC(C)C)c(=O)[nH]c1=O,-4.7%,.,.,.,-14.5%,30.6%
O=C(NNS(=O)(=O)c1ccc(F)cc1)c1ccccc1,-10.6%,14.7%,3.4%,.,14.1µM*,6.1%
CCOc1ccccc1-c1nnc2n1N=C(c1cc(OC)ccc1OC)CS2,.,-16.0%,.,.,-13.8%,.
COc1ccc(C(O)P(=O)(OC(C)C)c2ccc(N(C)C)cc2)c(OC)c1 (stereo unspecified),-11.1%,12.1%,-8.4%,15.5%[0.501 µM],22.4µM*,17.7%
C=CCNC(=O)C1CC1(c1cccc(C)c1)c1cccc(C)c1 (stereo unspecified),-5.3%,.,.,.,-3.6%,19.5%
O=C(c1cccc([N+](=O)[O-])c1)N1CCCC(C(=O)N2CCN(c3ccccc3)CC2)C1 (stereo unspecified),0.4%,8.1%,0.1%,28.2%,-5.1%,19.8%
CCOC(=O)c1ccc(NC(=O)CC2C(=O)OCCN2CC)cc1 (stereo unspecified),-5.1%,-13.0%,-48.7%,6.31µM*,-10.8%,19.4%
Cc1ccc(C(=O)CSc2nnc3ccc4ccccc4n23)cc1,.,.,-12.1%,-27.5%[59 µM],2.6%,56.1%
S=C(c1ccc(-c2ccccc2Cl)o1)N1CCCCC1,-25.8%,39.8µM*,?,?,?,?
Cc1ccc(COc2ccccc2C(=S)N2CCCC2)cc1,?,25.1µM*,-25.8%,12.6µM*,7.2%,-12.0%
Cc1cc2nc3c(=O)n(C)c(=O)n(C)c3nc2cc1N=CN(C)C,.,.,2.8%,15.8µM*,-11.9%,15.7%
COC(=O)c1cc(C#N)c(=O)[nH]c1C,3.0%,11.3%,1.3%,8.2%,-1.0%,45.2%
COc1ccc(OC)c(-n2c3c(cc(-c4nc(-c5ccc(Cl)cc5)cs4)c2=O)C(=O)CC(C)(C)C3)c1,.,.,9.3%,8.0%[59 µM],27.6%,65.0%
CCCCOC(=O)Nc1cccc(Cl)c1C,0.5%,14.2%,34.5%,48.7%[59 µM],41.6%,59.2%
CCOC(=O)c1c(C)noc1-c1ccco1,2.2%,24.4%,-1.1%,4.0%,-2.9%,8.4%
CCOC(=O)c1ccc2[nH]c(C)c(C)c2c1,-3.9%,.,.,.,?,?
COc1ccc(N2CCN(C3CCCCC3NS(=O)(=O)c3ccc(Cl)cc3)CC2)cc1 (stereo unspecified),-6.5%,8.1%,10µM*,.,?,7.1%
CC1CCCN(Cc2ccc(OCc3ccccc3)cc2)C1 (stereo unspecified),-14.1%,10.3%,11.6%,.,-21.9%,29.9%
COc1ccc(/C=C2/C(=O)N(c3c(F)c(F)c(F)c(F)c3F)N=C2C)cc1,6.7µM*,-26.8%,-4.1%,26.8%[0.501 µM],-21.4%,-11.4%
COc1ccc(-c2nc(CS(=O)CC(=O)NCc3ccc(Cl)cc3)c(C)o2)cc1 (stereo unspecified),-26.4%,10.3%,-28.9%,39.8µM*,-26.4%,6.2%
Cc1ccc(C)n1-c1nnc(N2CCCC(C(=O)NCc3cccc(F)c3)C2)s1 (stereo unspecified),.,.,-11.9%,13.7%[59 µM],-18.8%,17.6%
O=C(c1ccc(Cl)c(Cl)c1)N1CCC(=O)N([C@H](COCc2ccccc2)Cc2ccccc2)CC1,-1.2%,.,.,.,.,.
